Laboratory results from PubChem BioAssay AID1508600 (Functional Genomics Laboratory (NCATS/FGL), 2020).
Screen size: about 53,000 sequences; about 3,700 (7%) were called active. This is one part of a sample in which actives are shown more often than they occur. Values without a mark were called inactive.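 Rule for the calls: active = gene knockdowns whose robust z-score for IL-1 alpha signal is at least 2 or at most -2, so actives lie on both sides; inactive = the rest.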

Experiment: Components of the Cytosolic LPS Sensing Pathway: Gene Identification via Genome-wide siRNA Screen;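 note: robust z of the log signal after scaling to non-targeting control siRNA wells of the plate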
Settings: RAW264.7 macrophages, IL-1a HTRF, actives lie on both sides, screened at 100 nM (by protocol), cells primed 5 h with Pam3CSK4 first
How it was run: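 IL-1a HTRF of supernatants after 24 hour LipidA transfection of Pam3CSK4-primed (5 hours) RAW264.7 cells, 48h post-siRNA transfection (100 nM). Scores: percent of plate negative-control median, then log-based robust z-score.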

Sequence	z-score
GCCAAUCGUAACUUGCUAATT against Arhgap19	0.865
GGAUCUGAAGCUGAUUACATT against Clca2	2.47 (active)
GGCAAUGAGAAAGUUACUCTT against Olfr1102	1.65
GGAAAUUAGUGCUGGGCGUTT against Erbb3	0.424
GCCUUAAUGAGGGUUAUGCTT against Fbp1	-1.11
GGAUAUACAAAGGAACGCATT against Wdr20rt	-0.862
CCAAGUUUUCAAAACAAACTT against Aqp3	-0.0587
GGACCUAAAGAUAAUAAGUTT against Pex3	-0.481
GUUAUUUGUAUGGUGAGAUTT against Hpcal1	-1.06
GGCCCAAACCUUAAAGUCCTT against Smyd4	-0.194
GGAAUACAAAGAUAGCUUCTT against Atrn	0.786
GGAUAAAGAAGGACUCAAATT against Tpbpb	-2.16 (active)
GCAGUCAAUUCCCUUUUACTT against Ankmy1	-0.876
GCUUCACUCUCUUCUUUGCTT against Olfr1463	-3.05 (active)
CCAUACAUCCGAGAGUUUGTT against Snrnp70	2.37 (active)
GGACAACAAAGGGAGAUUCTT against Kctd12b	1.43
GCUUGGUGUAAUCAUGCGCTT against Prl7d1	0.314
GGUGCUGAAGAUGCUGACGTT against Zfp503	-1.46
GGGACAAUUCUGGAUUAAATT against 9330155M09Rik	-0.639
GGUGCUAGUGUAUGAAUUATT against Nsun5	2.39 (active)
GCAGAAGGUACUACUAUCGTT against Rcsd1	0.669
CCCAGGGUGUCAAUCUAAATT against Cby1	-0.381
GCCUCGAUCUGAUCUAGAGTT against Dbx2	0.291
GCAAUAAGGGCAUUAUAAATT against Wdhd1	-0.407
GGUGGUGAAUAUGAUGAUATT against Tsr1	-0.712
CGUAGCCGAGAAGACCCUATT against Shh	0.0734
GGGACCUUUCCUGACCUAUTT against Ppdpf	-0.362
GGAAAGUGUUUUCUCAUGATT against Klf9	-0.23
GGGUGGAGAAAUUUUAAUGTT against Dse	-0.22
GGUAAAAUCACGCAGUAAATT against Ppp1r3a	-0.56
